Laboratory results taken from ChEMBL document CHEMBL5308504, “Tm Shift (DSF) assay results for EUbOPEN Chemogenomics Library” (2023).
“And” between values parts separate entries of the source, which are not always exact repeats. Identical values can stand only once.

Key:
Settings in all cases: Compound concentration 20.0 uM, Protein concentration 2.0 uM, Result type QC Liability
[1] = target: Tyrosine-protein kinase ABL1 (Homo sapiens) (UniProt P00519)
[2] = target: Cyclin-dependent kinase 2 (Homo sapiens) (UniProt P24941)
[3] = target: Casein kinase I isoform delta (Homo sapiens) (UniProt P48730)
[4] = target: Glycogen synthase kinase-3 beta (Homo sapiens) (UniProt P49841)
[5] = target: Mitogen-activated protein kinase 1 (Homo sapiens) (UniProt P28482)
[6] = target: T1, Aurora kinase A (Homo sapiens) (UniProt O14965)
T1 sequence (whole entry): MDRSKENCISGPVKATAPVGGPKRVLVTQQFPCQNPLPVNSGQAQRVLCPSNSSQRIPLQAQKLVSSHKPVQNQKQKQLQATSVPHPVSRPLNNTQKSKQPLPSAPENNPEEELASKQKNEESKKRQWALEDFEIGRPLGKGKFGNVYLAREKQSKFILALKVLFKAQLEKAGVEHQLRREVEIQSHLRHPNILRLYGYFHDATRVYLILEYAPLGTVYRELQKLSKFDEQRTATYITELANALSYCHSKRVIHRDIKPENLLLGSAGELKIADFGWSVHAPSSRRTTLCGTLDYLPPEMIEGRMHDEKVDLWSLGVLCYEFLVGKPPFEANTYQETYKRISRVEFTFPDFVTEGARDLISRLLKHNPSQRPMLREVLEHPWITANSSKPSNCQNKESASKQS

Sequence of Tyrosine-protein kinase ABL1 (Homo sapiens) (P00519 whole entry): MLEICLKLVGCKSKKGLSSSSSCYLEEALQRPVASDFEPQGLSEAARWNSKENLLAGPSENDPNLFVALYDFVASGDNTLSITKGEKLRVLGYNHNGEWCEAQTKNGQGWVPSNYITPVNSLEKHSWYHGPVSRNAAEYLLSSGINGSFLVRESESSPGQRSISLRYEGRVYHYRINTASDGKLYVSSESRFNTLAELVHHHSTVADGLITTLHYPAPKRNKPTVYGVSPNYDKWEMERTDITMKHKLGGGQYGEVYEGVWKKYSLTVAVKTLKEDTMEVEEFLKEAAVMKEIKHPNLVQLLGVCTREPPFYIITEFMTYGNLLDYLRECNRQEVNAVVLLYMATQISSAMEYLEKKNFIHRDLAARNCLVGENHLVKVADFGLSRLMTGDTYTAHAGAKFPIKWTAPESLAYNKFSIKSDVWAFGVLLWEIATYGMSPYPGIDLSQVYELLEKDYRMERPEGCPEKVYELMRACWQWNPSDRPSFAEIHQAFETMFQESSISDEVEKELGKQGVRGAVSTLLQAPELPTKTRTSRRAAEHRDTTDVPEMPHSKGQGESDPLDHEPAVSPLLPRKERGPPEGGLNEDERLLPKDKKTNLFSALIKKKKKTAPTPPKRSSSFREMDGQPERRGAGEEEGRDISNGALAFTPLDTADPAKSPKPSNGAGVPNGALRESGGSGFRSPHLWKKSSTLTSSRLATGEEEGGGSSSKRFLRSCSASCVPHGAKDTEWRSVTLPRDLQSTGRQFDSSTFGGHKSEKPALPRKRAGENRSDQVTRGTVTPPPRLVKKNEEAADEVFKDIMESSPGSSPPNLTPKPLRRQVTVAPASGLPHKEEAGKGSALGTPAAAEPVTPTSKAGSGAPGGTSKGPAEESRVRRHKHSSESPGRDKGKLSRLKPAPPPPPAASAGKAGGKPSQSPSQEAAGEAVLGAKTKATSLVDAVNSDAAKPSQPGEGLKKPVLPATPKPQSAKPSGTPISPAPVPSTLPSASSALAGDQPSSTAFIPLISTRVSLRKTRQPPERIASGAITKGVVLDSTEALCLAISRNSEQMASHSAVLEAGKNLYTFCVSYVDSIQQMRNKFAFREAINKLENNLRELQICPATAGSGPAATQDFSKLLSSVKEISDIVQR
Sequence of Glycogen synthase kinase-3 beta (Homo sapiens) (P49841 whole entry, looked up): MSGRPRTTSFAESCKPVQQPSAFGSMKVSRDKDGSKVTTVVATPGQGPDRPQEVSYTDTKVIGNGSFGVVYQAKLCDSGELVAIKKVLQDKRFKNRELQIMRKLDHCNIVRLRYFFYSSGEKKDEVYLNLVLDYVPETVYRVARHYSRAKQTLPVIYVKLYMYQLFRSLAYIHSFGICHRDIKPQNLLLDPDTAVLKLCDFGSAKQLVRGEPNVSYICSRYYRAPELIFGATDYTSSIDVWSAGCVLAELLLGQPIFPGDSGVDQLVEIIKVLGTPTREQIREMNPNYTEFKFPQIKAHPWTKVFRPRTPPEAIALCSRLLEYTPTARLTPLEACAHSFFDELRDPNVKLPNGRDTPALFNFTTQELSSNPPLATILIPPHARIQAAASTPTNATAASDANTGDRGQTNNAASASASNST
Sequence of Mitogen-activated protein kinase 1 (Homo sapiens) (P28482 whole entry): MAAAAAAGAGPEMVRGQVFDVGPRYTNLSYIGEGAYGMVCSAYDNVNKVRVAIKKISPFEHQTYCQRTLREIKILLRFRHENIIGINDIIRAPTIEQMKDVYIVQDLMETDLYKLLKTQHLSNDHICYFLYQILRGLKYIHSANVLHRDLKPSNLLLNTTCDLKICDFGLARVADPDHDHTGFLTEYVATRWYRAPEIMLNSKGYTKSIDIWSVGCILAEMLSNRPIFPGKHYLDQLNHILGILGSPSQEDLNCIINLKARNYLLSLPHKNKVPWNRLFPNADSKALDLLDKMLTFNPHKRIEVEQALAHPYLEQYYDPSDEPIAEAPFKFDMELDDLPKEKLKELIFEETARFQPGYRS
Sequence of Casein kinase I isoform delta (Homo sapiens) (P48730 whole entry, looked up, canonical isoform): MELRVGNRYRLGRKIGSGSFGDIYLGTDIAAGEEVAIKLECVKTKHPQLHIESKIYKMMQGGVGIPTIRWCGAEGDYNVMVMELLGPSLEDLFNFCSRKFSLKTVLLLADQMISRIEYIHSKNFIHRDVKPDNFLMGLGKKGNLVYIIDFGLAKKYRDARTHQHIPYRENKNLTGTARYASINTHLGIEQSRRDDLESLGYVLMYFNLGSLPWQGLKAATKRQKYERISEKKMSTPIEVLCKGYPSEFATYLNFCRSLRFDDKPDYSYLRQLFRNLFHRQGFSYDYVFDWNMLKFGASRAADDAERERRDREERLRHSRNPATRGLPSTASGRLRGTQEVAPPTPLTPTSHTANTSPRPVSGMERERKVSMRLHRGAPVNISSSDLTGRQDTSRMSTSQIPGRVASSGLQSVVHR

SMILES	ΔTm [1]	ΔTm [2]	ΔTm [3]	ΔTm [4]	ΔTm [5]	ΔTm [6]
FC(F)c1cncc(-c2ccc3ncc4nnc(C5=CCCOCC5)n4c3c2)c1	0.89 °C	0.55 °C	0.33 °C	2.58 °C	0.41 °C	1.62 °C
COc1cc(C)c(S(=O)(=O)N(C)CCOCC(=O)N(C)[C@H]2CCC[C@@H](N3CCN(C)CC3)C2)c(C)c1	-0.63 °C	0.33 °C	0.16 °C	-0.91 °C	-0.21 °C	-0.27 °C
CC1CCN(C(=O)[C@@H](CCn2cccc2C#N)NS(=O)(=O)c2cccc3[nH]ccc23)CC1	0.25 °C	0.59 °C	0.33 °C	-0.44 °C	-8.81 °C	0.05 °C
COc1ccc(-c2csc(NC(=O)[C@H]3CCCCN3S(=O)(=O)c3ccc(C)cc3)n2)cc1	0.82 °C	0.77 °C	2.05 °C	9.29 °C	-0.89 °C	0.39 °C
CCS(=O)(=O)Nc1cccc(Oc2cncc(Nc3ccc(I)cc3F)c2C(N)=O)c1	0.95 °C	0.72 °C	-0.53 °C	-0.71 °C	-2.21 °C	1.45 °C
COc1cc2nc(C)nc(N[C@H](C)c3cc(N)cc(C(F)(F)F)c3)c2cc1O[C@H]1CCOC1	-0.37 °C	0.99 °C	0.27 °C	0.96 °C	0.04 °C	0.75 °C
Cc1c(NC(=O)COc2ccc(Cl)cc2C(=O)c2cc(F)cc(C(F)(F)F)c2)ccc(C(=O)O)c1F	-0.06 °C and 0.75 °C	0.5 °C and 0.58 °C	0.18 °C and 0.09 °C	1.73 °C and 2.32 °C	0.12 °C and 0.93 °C	-0.24 °C and -1.26 °C
CN(CCCCCCC1=C(c2cc(F)cc(F)c2)CCCc2cc(O)ccc21)CCCCS(=O)(=O)CCCC(F)(F)F	-0.9 °C	-0.47 °C	0.28 °C	0 °C	-9.1 °C	0.84 °C
COc1ccc(CC[C@@H](OC(=O)[C@H]2CCCCN2C(=O)[C@@H](c2cc(OC)c(OC)c(OC)c2)C2CCCCC2)c2cccc(OCCN3CCOCC3)c2)cc1OC	-1.34 °C	-4.12 °C	-1.85 °C	-1.12 °C	-0.42 °C	-1.27 °C
c1ccc(C2CCN(c3cnc4c(N5CCOCC5)nccn34)CC2)cc1	0.01 °C	0.19 °C	0.18 °C	-0.6 °C	0.57 °C	-0.14 °C
CC(C(=O)Nc1cc(C#N)ccc1CCCC(=O)O)c1ccc(F)c2ccccc12 (stereo not given)	0.96 °C	0.61 °C	0.09 °C	0.53 °C	-0.07 °C	-0.36 °C
N[C@@H](CC(=O)O)Cn1nnc(-c2ccc(Oc3ncc(Cl)cc3F)cc2)n1	0.91 °C	0.66 °C	-0.24 °C	0.34 °C	0.49 °C	-0.25 °C
CN(C)C/C=C/C(=O)Nc1ccc(C(=O)Nc2cccc(Nc3ncc(Cl)c(-c4c[nH]c5ccccc45)n3)c2)cc1	6.42 °C	7.89 °C	-0.47 °C	12.9 °C	-1.25 °C	10.2 °C
COc1cccc(-c2c(C)c(Cc3c(F)cccc3C(F)(F)F)c3n(c2=O)[C@@H]([C@@H](N)c2ccccc2)CS3)c1F	-0.84 °C	-0.89 °C	-2.7 °C	-0.72 °C	-2.02 °C	-0.62 °C
CCC(C(=O)Nc1ccc(-c2cc3ccccc3s2)c(C(N)=O)c1)c1nccs1 (stereo not given)	0.88 °C	0.25 °C	0.47 °C	0.69 °C	0.41 °C	0.34 °C
CNC(=O)COc1cc2cc(Nc3nc(N4C[C@H](C)C[C@H](C)C4)ncc3Cl)ccc2n(C)c1=O	-0.28 °C	0.46 °C	0.11 °C	-0.11 °C	0.15 °C	0.07 °C
Cn1cnc(Cn2ccc3ccc(CNCc4[nH]c5ccccc5c4[C@H]4NC(=O)c5ccc(O)cc54)cc32)c1	0.28 °C	-0.58 °C	0.32 °C	-0.76 °C	0.91 °C	0.59 °C
COc1ccc2c(O[C@@H]3C[C@H]4C(=O)N[C@]5(C(=O)O)CC5/C=C\CCCCC[C@H](NC(=O)OC5CCCC5)C(=O)N4C3)cc(-c3csc(NC(=O)C(C)C)n3)nc2c1C (stereo not given in full)	0.27 °C [middle of 4 runs]	0.77 °C [middle of 4 runs]	0.4 °C [middle of 4 runs]	-0.22 °C [middle of 4 runs]	0.48 °C [middle of 4 runs]	0.2 °C [middle of 4 runs]
O=C(CNCc1cc2ccccc2[nH]1)N[C@H]1CC[C@@H](c2nc3ccccc3[nH]2)CC1	0.13 °C	0.52 °C	0.18 °C	-0.57 °C	0.34 °C	-0.41 °C
Cc1cc(CN)cc(C)c1-c1ncn(C)c1-c1ccnc2cc(F)ccc12	-0.08 °C	0.32 °C	0.37 °C	-0.11 °C	0.29 °C	0.25 °C
O=C(Nc1cccc(C(F)(F)F)c1)c1cccc(-n2cc(-c3ccco3)nn2)c1	0.46 °C	0.62 °C	-5.13 °C	-7.24 °C	-10.6 °C	-2.64 °C
Clc1cccc(Nc2nccc(NCCCN3CCOCC3)n2)c1	1.3 °C	1.43 °C	0.64 °C	5.39 °C	0.32 °C	2.47 °C
CN(C)c1ccc(-c2cc3ncccc3c(OCCCCO)n2)cc1	5.68 °C	0.73 °C	1.32 °C	0.13 °C	0.3 °C	8.85 °C
COCc1nc2cnc3cc(-c4c(C)noc4C)c(OC[C@H]4CCNC4)cc3c2n1[C@H](C)c1ccccc1	0.08 °C	0.87 °C	0.07 °C	-0.83 °C	0.35 °C	-0.39 °C
Nc1nccc(-c2c(-c3ccc(F)cc3)ncn2C2CCCCC2)n1	2.76 °C	-0.08 °C	8.08 °C	2.6 °C	0.33 °C	-0.66 °C
